The list is not random: actives were taken first. Their share in the collection is about 4.3%.
SMARCA2 act: SMARCA2 (BRM) function activators, primary screen, cell-based, luminescence, high throughput; 370,000 tested, 1% active; MG213 cells, MMTV-luciferase reporter, dexamethasone, overnight; activation, % at 9.1 µM; in the data active = activation above about 7.8%;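 note: 0% = vehicle wells and 100% = reference activator wells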
Wnt bcat act: Wnt/beta-catenin pathway activators, primary screen, cell-based, plate reader, single point | Wnt/beta-catenin reporter cell assay, activator | activation, % at 9.35 µM | 300,000 tested, 1.2% active | AID 743398, 2014; in the data active = activation above about 30%, passing the limit was not always enough; inconclusive = no clear call, values can overlap the other calls;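 note: 0% = neutral control wells and 100% = positive control wells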
HSF1 inh: HSF1 inhibitors in luciferase reporter cells, primary screen, cell-based, NIH3T3, luminescence; NIH3T3-HGL HSE-luciferase, MG132-induced, luminescence 8 h; hits give low values; activity change, negative = inhibition, % at 7.5 µM (by protocol); 300,000 tested, 0.77% active; AID 2098, 2009;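 active = more than half of replicate wells show activity change below -50%, luminescence cut by over half; inconclusive = some wells, but at most half, below -50%; inactive = no replicate well below -50%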;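 note: luciferase reports HSF-1 transcriptional activity via heat shock element; 0% = median of DMSO wells and -100% = zero luminescence signal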
esBAF inh: Bmi1 luciferase reporter increase in mESCs, primary screen, esBAF inhibitor project, mouse ES cells, Bmi1 luciferase knock-in, single point; 350,000 tested, 2% active; 24 h; 100% = twice the neutral-well signal; reporter increase, % at 12.5 µM; in the data active = activation above about 40%; inconclusive = no clear call, values can overlap the other calls;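 note: 0% = median of the plate's neutral control wells and 100% = double that signal; a rise in the Bmi1 reporter signal indicates esBAF inhibition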
HSF1 activator: HSF-1 activators, primary screen, NIH3T3-HGL cells, MG132 stress, luminescence, single point | NIH3T3-HGL HSF-1 luciferase reporter, 8 h; 100% = twice DMSO control signal | 300,000 tested, 1.7% active | AID 504408, 2011 | activation, % at 9 µM;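 active = mean replicate activation of at least 50% with a set share of replicates each reaching 50%; inconclusive = only one of those two conditions met; inactive = mean below 50% and too few replicates reaching it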;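 note: 0% = median of the neutral control wells and 100% = twice that signal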
MITF TRPM1 HTS: activators of MITF-driven TRPM1 promoter reporter, primary screen, cell-based, SK-MEL-5, luciferase, single point; 300,000 tested, 0.75% active; activation, % at 12.5 µM; SK-MEL-5 TRPM1-promoter luciferase, 24 h; % of positive control, neutral wells = 0;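 active = mean activation of at least 80% with every replicate also reaching 80%; inconclusive = mean reaches 80% but some replicate falls short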;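 note: 0% = neutral control wells and 100% = parthenolide positive control wells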
The depositor's hits bear a star; u = inconclusive; x = no result shown; + = active, no number.

SMILES | SMARCA2 act | Wnt bcat act | HSF1 inh | esBAF inh | HSF1 activator | MITF TRPM1 HTS
NCCCCCc1nnc(SCC(=O)c2ccc(Cl)cc2)o1 | 1 | -3 | 30 | 0 | 58* | 4
O=C(C[C@@H]1C[C@@H]2c3cc(NC(=O)C4CCOCC4)ccc3O[C@@H]2[C@H](CO)O1)NCc1ccc(Oc2ccccc2)cc1 | x | x | x | -10 | x | x
C[C@H]1CN([C@@H](C)CO)C(=O)c2cc(NS(=O)(=O)c3ccc(Cl)cc3)ccc2O[C@@H]1CN(C)C(=O)Nc1ccc(C(F)(F)F)cc1 | x | x | x | 3 | x | x
COCc1cc(C)nc2sc(C(=O)Nc3nccs3)c(N)c12 | 0 | 6 | 0 | 56* | 7 | x
S=c1[nH]cc(-c2ccccc2)n1-c1ccccc1Cl | -1 | -1 | 15 | x | 57* | -1
COc1ccccc1CN(C)C(=O)c1ccc(COc2ccccc2)cc1 | -3 | 0 | -4 | 4 | 27 | 24
C#CCOc1c(Cl)cc(/C=C2/C(=O)ON=C2C)cc1OCC | -1 | -1 | 16 | 1 | 52* | -7
O=c1c2ccccc2c(=O)n(-c2ccccc2)n1-c1ccccc1 | -1 | 37* | x | -2 | x | -15
O=[N+]([O-])c1cccc(-c2nnn(C34CC5CC(CC(C5)C3)C4)n2)c1 | 3 | x | 25 | 50* | 28 | 71
Cc1c(N2C(=O)/C(=C\C3CC=CCC3)SC2=S)c(=O)n(-c2ccccc2)n1C (centres undefined) | 1 | -2 | 10 | 44* | 15 | 8
Oc1ccccc1C1CC(c2cccs2)=NC(c2ccc(Cl)cc2)N1 (centres undefined) | -2 | -1 | 24 | x | 35 | 2
Cc1ccc(O)c(-c2cc3ccccc3[nH]2)c1 | 0 | 37* | 25 | 30 | 44 | 20
O=C(CCC(=O)Nc1ccc(F)cc1)N/N=C/c1ccc(O)cc1O | -3 | -1 | -16 | x | -28 | -7
O=C(Nc1ccccc1N1CCN(c2ccccc2)CC1)c1ccccc1 | 3 | 42* | -6 | x | 8 | -16
COc1ccc(/C=N/Nc2nncn2N)cc1Br | -7 | 0 | 47 | -3 | 78* | x
O=C(COC(=O)CC1c2ccccc2CCN1S(=O)(=O)c1ccccc1)Nc1ccccc1 (centres undefined) | -3 | 6 | 18 | x | 58* | -6
COCC#Cc1ccc2c(c1)O[C@@H](CN(C)CC1CCOCC1)[C@H](C)CN([C@@H](C)CO)S2(=O)=O | x | x | x | -5 | x | x
COc1ccc(N2CCN(c3ncnc4c3cnn4-c3ccc(C)cc3C)CC2)cc1 | -2 | 0 | 47 | -8 | 77* | -43
CC(=O)Nc1ccc(NC(=O)/C=C/c2ccc3c(c2)OCO3)cc1 | 1 | 7 | 7 | x | 16 | 29
Cc1cc(C)n(-c2nc(-c3cccc(Cl)c3)cs2)n1 | 3 | -2 | 6 | 49* | 1 | x
COCCNC(=O)C[C@H]1CC[C@@H]2[C@H](COC[C@@H](O)CN2Cc2ccc(Cl)c(Cl)c2)O1 | x | x | x | 4 | x | x
COc1ccccc1C(=O)CSc1nnc(-c2ccco2)o1 | -1 | -1 | 50 | x | 69* | 28
S=C(Nc1ccc2nsnc2c1)NC1CCCCC1 | 1 | -9 | 31 | x | 82* | 46
CCc1nc(OCc2ccco2)c2sc3nc4c(cc3c2n1)COC(C)(C)C4 | 0 | -2 | x | 5 | x | x
O=C(Nc1ccc(N2CCOCC2)cc1)c1cc2ccccc2o1 | 5 | x | 31 | 46* | 46 | 72
SMILES | SMARCA2 act | Wnt bcat act | HSF1 inh | esBAF inh | HSF1 activator | MITF TRPM1 HTS
CC(C)NC(=O)N(C)C[C@H]1Oc2ccc(NC(=O)Cc3cn(C)c4ccccc34)cc2C(=O)N([C@@H](C)CO)C[C@@H]1C | x | x | x | -2 | x | x
CC1(C)CC(=O)/C(=N/Nc2ccc(Cl)cc2)CO1 | 4 | 52* | -1 | 55* | -14 | 69
CSc1nsc(SCC(=O)Nc2ccc(NC(C)=O)cc2)n1 | -1 | 2 | 10 | 12 | 15 | 13
Cn1c(=O)c(/C=C/c2ccc(F)cc2)nc2ccccc21 | -1 | 27 | 46 | x | 60* | 25
Cc1cc(CNC(=O)Nc2ccc3c(c2)OCO3)nn1C | 1 | x | x | 20 | x | x
FC(F)(F)c1cc(Cl)c2nnc(-c3cccnc3)n2c1 | -1 | 0 | -9 | x | -6 | 4
COc1cc(/C=C/C(=O)c2ccc(Cl)s2)cc(OC)c1O | x | x | 129 | 10 | 174* | -24
O=C(NC1CCCCCC1)C(=S)NC1CCCCC1 | 0 | 33* | 14 | x | 33 | 64
CO[C@@H](CN(C)Cc1ccc2c(c1)OCO2)[C@@H](C)CN(C(=O)Nc1ccc(F)cc1)[C@@H](C)CO | x | x | x | -5 | x | x
CCN(C(=O)COC(=O)c1c(C)c(-c2ccccc2)nc2ccccc12)C1CCS(=O)(=O)C1 (centres undefined) | -2 | -2 | 7 | -2 | 3 | 1
C[C@@H]1CN([C@H](C)CO)C(=O)c2cccc(NC(=O)C3CCOCC3)c2O[C@H]1CN(C)Cc1ccccc1 | x | x | x | 4 | x | x
c1c2c(cc3sc(N4CCOCC4)nc13)OCCO2 | -3 | -10 | 0 | -79 | -2 | -43
COc1ccc(/C=C/C(=O)N(C(C)C)C(C)C)cc1Br | 4 | x | 55 | 22 | 99* | 18
Cc1ccc2c(c1)COc1c3ccc(C(=O)NC(C)C)cc3nn1-2 | 3 | 46* | 17 | 84* | 12 | 89*
CC(=O)c1c(C)[nH]c(C(=O)OCc2ccccc2)c1C | 1 | 26 | 9 | 40* | 26 | 50
C[C@@H]1CCCCO[C@H](CN(C)C(=O)C2CCCCC2)[C@H](C)CN([C@@H](C)CO)C(=O)c2cc(NC(=O)Nc3ccccc3)ccc2O1 | x | x | x | 6 | x | x
O=C(O)C(Cc1c[nH]c2ccccc12)N1C(=O)c2ccccc2C1=O (centres undefined) | 2 | 43* | -8 | x | -12 | -12
Cc1noc(C)c1NC(=O)N(C)C[C@@H]1Oc2ccc(NC(=O)Cc3ccccc3)cc2C(=O)N([C@H](C)CO)C[C@H]1C | x | x | x | -3 | x | x
COc1ccccc1-c1cc2nc(NCCOc3ccccc3)ccn2n1 | -2 | 0 | x | 4 | x | x
Cc1ccc(NC(=O)C2C3CCCCC32)cc1[N+](=O)[O-] (centres undefined) | 2 | 16 | 18 | 42* | 30 | 55
COc1ccc(CNC(=O)c2c(C)nc3ccccn23)cc1 | -4 | 7 | 1 | -3 | 5 | 0
COc1ccccc1S(=O)(=O)N[C@@H]1CC[C@@H](CCNC(=O)C2CCC2)O[C@H]1CO | x | x | x | -9 | x | x
C[C@@H]1C[C@@H]2OC(=O)[C@]3(C)[C@H]2[C@@H](OC3(C)O)[C@]2(C)C(=O)C=C[C@H]12 (some centres undefined) | 3 | 11 | 3 | -3 | 1 | 4

High-throughput results from PubChem.
